hcDAF12 agonist = H. contortus DAF-12 nuclear receptor activators, primary screen, cell-based, luminescence, HEK293, lit1-tk-luc reporter | AID 652067, 2013 | activation, % at 6.8 µM | 1.4% of 370,000 active | HEK293 hcDAF-12 lit1-tk-luc reporter; 0% DMSO, 100% Δ7-dafachronic acid;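 active = activation above the mean of all tested compounds plus 3 SD, cut at about 5.5% in these data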;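 note: 100% = response to 3 µM Δ7-dafachronic acid high control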
ssDAF-12 act = S. stercoralis DAF-12 nuclear receptor activators, primary screen, cell-based, luminescence, HEK293, GRIP1 co-expression, lit1-tk-luc | Nuclear hormone receptor DAF-12 (Strongyloides stercoralis) | HEK293 ssDAF-12/GRIP1 lit1-tk-luc reporter; % of 3 µM dafachronic acid response | activation, % at 6.8 µM | 1% of 370,000 active;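 active = activation above the mean over all tested compounds plus 3 SD, cut at about 0.9% in these data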;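 note: 0% = DMSO-only wells and 100% = 3 µM delta7-dafachronic acid wells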
DAX1 inh-1 = DAX1 (NR0B1) inhibitors on StAR promoter, primary screen, cell-based, luminescence, SF-1 (NR5A1), full-length DAX-1; HEK293T StAR-luciferase reporter, SF-1/DAX-1 repression relief; inhibition, % at 6.8 µM; 1.1% of 370,000 active; AID 652010, 2013;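 active = inhibition above the mean over all tested compounds plus 3 SD, cut at about 3.6% in these data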;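 note: 0% = DAX-1 cells with DMSO and 100% = cells lacking DAX-1 with DMSO; higher inhibition means more luminescence from relief of DAX-1 repression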
DAX1 inh-2 = DAX1 (NR0B1) inhibitors, primary screen, cell-based, HEK293, Gal4-DAX1, luciferase luminescence | HEK293 Gal4-DAX1 luciferase reporter | 0.99% of 340,000 active | AID 504766, 2011 | Nuclear receptor subfamily 0 group B member 1 (Homo sapiens), P51843 | inhibition, % at 6.75 µM;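 active = inhibition above the mean over all tested compounds plus 3 SD, cut at about 4.2% in these data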;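 note: 0% = DAX1-transfected cells with DMSO and 100% = empty-vector control cells with DMSO; inhibition shows as a rise in luminescence from relieved DAX1 repression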
hgDAF12 agonist = H. glycines DAF-12 receptor agonists, primary screen, cell-based, luminescence, HEK293, GAL4 fusion, UAS-luciferase. Nuclear hormone receptor DAF-12 (Heterodera glycines), GAL4 fusion. HEK293 GAL4-hgDAF12 UAS-luciferase reporter, agonist luminescence; normalized to butyrate control. activation, % at 6.8 µM. 1.8% of 370,000 active;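 active = activation above a cutoff set at the mean of all screened compounds plus 3 SD, cut at about 10% in these data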;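 note: 0% = DMSO wells and 100% = sodium butyrate wells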
hgDAF12 ag = H. glycines DAF-12 receptor agonists, confirmation, cell-based, luminescence, HEK293, GAL4-LBD fusion; AID 743050, 2013; shares compounds with hgDAF12 agonist; activation, % at 6.8 µM; HEK293 GAL4-hgDAF12 luciferase reporter, agonist mode; percent of butyrate response; 80% of 3,300 active;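 active = mean activation over triplicate wells above the hit cutoff derived from the earlier primary screen, cut at about 11% in these data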;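 note: 0% = DMSO low control and 100% = 2 mM sodium butyrate high control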
LXR ag 2 = LXR agonists, Gal4 luciferase reporter, confirmation, counter-screen for hgDAF-12 agonist project, cell-based, luminescence, HEK293, H. glycines campaign; 3,300 tested, under 10 active; 24 h; activation, % at 6.8 µM; shares compounds with hgDAF12 agonist; AID 743051, 2013;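 active = mean activation of the triplicate above a set limit carried over from the primary screen, none filed active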
Target sequence (P55055 whole entry, looked up, the tested form may be a part): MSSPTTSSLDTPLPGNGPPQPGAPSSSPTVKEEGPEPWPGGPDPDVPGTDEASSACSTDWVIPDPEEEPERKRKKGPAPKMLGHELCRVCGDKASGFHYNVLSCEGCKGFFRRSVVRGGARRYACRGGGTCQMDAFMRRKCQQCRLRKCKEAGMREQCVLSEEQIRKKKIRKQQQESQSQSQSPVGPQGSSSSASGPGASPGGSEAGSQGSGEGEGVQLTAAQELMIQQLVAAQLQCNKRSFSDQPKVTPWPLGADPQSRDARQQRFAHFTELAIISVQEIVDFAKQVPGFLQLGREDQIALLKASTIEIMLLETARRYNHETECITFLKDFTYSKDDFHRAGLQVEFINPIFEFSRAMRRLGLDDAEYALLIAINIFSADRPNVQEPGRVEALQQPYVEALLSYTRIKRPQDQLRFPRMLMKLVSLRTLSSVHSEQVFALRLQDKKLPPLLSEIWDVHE
* marks the source's active call; other numbers are inactive results; x = no result shown. A selection: hits, their analogues and other compounds. The true share with any hit is near 4.1%.

SMILES	hcDAF12 agonist	ssDAF-12 act	DAX1 inh-1	DAX1 inh-2	hgDAF12 agonist	hgDAF12 ag	LXR ag 2
Cc1cc(Cl)c2oc(C(=O)N3CCN(C4CCS(=O)(=O)C4)CC3)c(C)c2c1 (configuration not stated)	0	-1	0	1	-2	x	x
C/C(N)=C(/C#N)C(=O)CSc1nnc(Nc2ccccc2)s1	3	-1	2	1	15*	10	0
CCCCN1C(=O)/C(=C/C=C2\SCCN2C)SC1=S	0	0	3	3	14*	10	1
Cc1nn(C)cc1/C=C/C(=O)c1ccccc1	5	0	3	3	18*	16*	1
COC(=O)c1ccc(OS(=O)(=O)N(C)C)cc1	1	0	1	1	20*	6	0
C=CCNc1ncnc2c1cnn2-c1cccc(C)c1	2	-1	6.3*	2	17*	16*	1
COCC1CCN(Cc2nc(-c3cccs3)no2)C1 (configuration not stated)	3	1	4	x	22*	10	0
CCCCNC(=O)NCC1CCN(Cc2ccc(OC)cc2)CC1	-1	-2	0	x	-1	x	x
CC(C)c1ccc(/C=N/Nc2ccc(C(=O)O)cc2)cc1	-2	-2	-1	-6	-9	x	x
COc1ccc(CN(C(=O)c2cccs2)c2ccccc2)cc1	1	-2	-1	0	-1	x	x
COc1ccc(-n2nnc3c(=O)n(CC(=O)N4CCCc5ccccc54)cnc32)cc1	1	0	-1	0	-2	x	x
Cc1ccc(NCCC(=O)c2cccs2)cc1C	4	1	2	1	15*	15*	1
O=C(NS(=O)(=O)c1ccccc1[N+](=O)[O-])[C@H]1O[C@@H](n2ccc(=O)[nH]c2=O)[C@H](O)[C@@H]1O	-1	-1	0	x	15*	4	0
CC(=O)C[C@H](O)CC(=O)[C@H]1OC(=O)CCCCCCc2ccccc21	1	-1	0	-1	-1	x	x
O=C(Nc1ccc(N2CCOCC2)cc1)c1nc2ccccc2s1	4	0	4.3*	2	18*	15*	1
COc1cc(OC)cc(C(=O)Oc2ccc(/C=N/Nc3nc4ccccc4s3)cc2OC)c1	2	0	0	3	-5	x	x
CCc1nc2ccc(C(=O)N(C)C(C)C)cn2c1N(CCC(C)C)CCN(C)C	2	-1	1	x	4	x	x
O=C(NCCN1C(=O)C2C3C=CC(C3)C2C1=O)Nc1ccc(Br)cc1 (configuration not stated)	3	0	3	4	13*	11*	0
C/C(=N/NC(=O)c1ccccc1)c1ccc(NC(=O)C(F)(F)F)cc1	4	0	2	2	14*	5	0
CC[C@@]1(C(=O)OC)N[C@H](CN(C)C(=O)Nc2ccc(F)cc2)[C@@H]2C(=O)N(Cc3ccccc3)C(=O)[C@@H]21	0	0	0	-1	1	x	x
Cc1ccc(C(=O)NN=Cc2ccc3c(c2)OCO3)cc1	1	0	1	1	15*	12*	0
Cc1nn(-c2cccc([N+](=O)[O-])c2)c(N)c1-c1ccccc1	1	-1	1	1	14*	11*	0
Cc1ccc(OCC(=O)Nc2ccccc2F)cc1C	3	1	4	2	16*	13*	1
CCc1ccc(-c2cc(C(=O)N/N=C/c3ccccn3)[nH]n2)cc1	4	0	2	4.5*	18*	3	0
Cc1c(NC(=O)C2CCCN(S(=O)(=O)c3cccc4ccccc34)C2)c(=O)n(-c2ccccc2)n1C (configuration not stated)	-4	-1	-1	x	-1	x	x
SMILES	hcDAF12 agonist	ssDAF-12 act	DAX1 inh-1	DAX1 inh-2	hgDAF12 agonist	hgDAF12 ag	LXR ag 2
CCOC(=O)C1(Cc2ccccc2)CCN(Cc2cccc(C#N)c2)CC1	-2	-1	0	x	3	x	x
Cc1cccc(N=Nc2c(C)nn(-c3ccccc3)c2N)c1C	1	-1	0	0	16*	11*	0
O=C(O)Cc1csc(NC(=O)c2ccco2)n1	-1	0	-1	0	2	x	x
O=C(Nc1ccc(NC(=O)c2ccccc2F)cn1)c1ccco1	3	0	1	-3	14*	10	1
Cc1cc(C)cc(C(=O)NCC(=O)N2CCC(C(N)=O)CC2)c1	-1	-1	1	1	0	x	x
Cc1ccccc1-n1c(C)nnc1SCC(=O)N1CCc2ccccc2C1	-3	-1	0	0	-2	x	x
Cc1ccc(C)c(NC(=O)c2cc(-c3ccc(Cl)cc3)nc3ccccc23)c1	-1	-1	0	x	15*	1	0
CCC(N=c1cc(-c2ccc(OC)cc2)oc2ccc(C)cc12)C(=O)O (configuration not stated)	4	0	3.9*	0	14*	13*	0
CS(=O)(=O)N1CCN(c2ccc([N+](=O)[O-])c(NCc3ccc(Cl)cc3)c2)CC1	3	-1	0	0	2	x	x
Cn1cnnc1SCC(=O)Nc1ccc2nc(SCc3ccccc3F)sc2c1	1	-1	1	2	13*	13*	0
COC(=O)[C@]12C[C@H](CC(=O)NCCc3ccccc3OC)C(=O)N(Cc3ccc(Cl)cc3Cl)C1=C[C@H](COCc1ccccc1)O[C@@H]2C	-4	-2	-3	x	0	x	x
CC1(C)CC(=O)/C(=C(/O)CCCN2C(=O)c3ccccc3C2=O)C(=NC(C)(C)C)C1	-1	-2	1	1	4	x	x
Cc1cccc(NC(=O)CSc2nccn2Cc2ccco2)c1	2	-1	3.9*	2	14*	13*	1
CN(C)c1cc[n+](CC(=O)N2c3ccccc3Sc3ccccc32)cc1	-2	-1	0	-1	-1	x	x
CCOCCCNC(=O)c1ccc(/C=C2\Oc3ccccc3N(C)C2=O)cc1	-1	-1	0	0	-2	x	x
CCN(CC)c1ccc(/C=N/NC(=O)c2cnccn2)cc1	1	0	0	0	18*	18*	0
CCCc1cc(NCCCO)n2c(nc3ccccc32)c1C#N	1	-2	-1	x	0	x	x
CN1CCN(c2nc3ccccc3nc2NS(=O)(=O)c2ccc(Br)cc2)CC1	1	0	-1	0	1	x	x
